Bioassay records from PubChem BioAssay.
BAZ2B inh: blocks human BAZ2B | Q9UIF8 | AlphaScreen BAZ2B-H3K14Ac peptide displacement | Potency, µM (highest dose often 114 µM), for the others: top-dose activity change, negative = inhibition, most hits filed as inhibitors | actives 4.4% (n = 360,000); further: potency means the concentration at half of the fitted maximal effect; on the % scale 0 is the no-effect control and ±100 the full control effect; nearly all actives have a fitted effect of over 60% in size
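Inhibition is scored as reduced AlphaScreen emission. The BAZ2B/b-H3(5-23)K14Ac complex (50 nM each) in PBS pH 7.4, 0.01% Tween-20 meets compound (up to 110 uM) for 30 min at RT before bead addition.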
G9a block: G9a (human) methyltransferase inhibition | Q96KQ7 | G9a H3K9 monomethylation, AlphaScreen, 2 h | Potency, µM (series often up to 102 µM), inactives show at the highest dose activity, negative = inhibition, most hits filed as inhibitors | actives 8.8% (n = 350,000); further: potency means the concentration at half of the fitted maximal effect; on the % scale 0 is the no-effect control and ±100 the full control effect; nearly all actives have a fitted effect of over 75% in size
Target sequence (Q96KQ7 913-1193 limits assumed): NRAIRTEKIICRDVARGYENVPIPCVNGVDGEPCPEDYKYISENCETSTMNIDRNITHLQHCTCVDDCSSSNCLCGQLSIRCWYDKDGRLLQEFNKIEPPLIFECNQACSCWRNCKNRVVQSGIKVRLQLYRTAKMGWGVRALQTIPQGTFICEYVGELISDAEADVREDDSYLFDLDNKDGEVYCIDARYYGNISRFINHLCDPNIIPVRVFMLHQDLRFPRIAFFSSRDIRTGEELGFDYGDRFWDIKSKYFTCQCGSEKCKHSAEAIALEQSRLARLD
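Readings reflect AlphaScreen signal from monomethyl-H3K9 antibody detection. HMT at 20 nM; substrate b-H3K9 500 nM; cofactor SAM 20 uM; 2 h RT reaction; compounds tested as titrations in qHTS with 15 min preincubation.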
PLK1 PBD block: inhibitors of human PLK1 polo-box domain binding; actives 2.8% (n = 360,000); AID 720504; Plk1 PBD binding of FITC phosphopeptide, fluorescence polarization; P53350; Potency, µM, for inactives: max response, negative = inhibition, usual class: inhibitors; further: potency means the concentration at half of the fitted maximal effect; series mostly up to about 57 µM; on the % scale 0 is the no-effect control and ±100 the full control effect; nearly all actives have a fitted effect of over 65% in size
JMJD2A Tudor: JMJD2A Tudor domain (human) inhibition | O75164 | AlphaScreen JMJD2A-Tudor / H3K4me3 peptide binding | Potency, µM (top dose mostly 114 µM), without a hit: top-dose activity change, negative = inhibition, hits mostly inhibitors | actives 4.4% (n = 390,000) | AID 504339; further: potency means the concentration at half of the fitted maximal effect; on the % scale 0 is the no-effect control and ±100 the full control effect; nearly all actives have a fitted effect of over 50% in size
PI5P4Ka inh: inhibitors of human PI5P4K alpha; actives 1.2% (n = 330,000); PI5P4Kalpha enzyme, ADP-Glo luminescence, 60 min; active compounds read low; max response, %; AID 652105; active means max response of -50% or lower; inconclusive means between -30% and -50%; inactive means -30% or higher; further: value at the top dose of about 77 µM; on the % scale 0 is the no-effect control and ±100 the full control effect
Target sequence (P48426 whole entry, looked up): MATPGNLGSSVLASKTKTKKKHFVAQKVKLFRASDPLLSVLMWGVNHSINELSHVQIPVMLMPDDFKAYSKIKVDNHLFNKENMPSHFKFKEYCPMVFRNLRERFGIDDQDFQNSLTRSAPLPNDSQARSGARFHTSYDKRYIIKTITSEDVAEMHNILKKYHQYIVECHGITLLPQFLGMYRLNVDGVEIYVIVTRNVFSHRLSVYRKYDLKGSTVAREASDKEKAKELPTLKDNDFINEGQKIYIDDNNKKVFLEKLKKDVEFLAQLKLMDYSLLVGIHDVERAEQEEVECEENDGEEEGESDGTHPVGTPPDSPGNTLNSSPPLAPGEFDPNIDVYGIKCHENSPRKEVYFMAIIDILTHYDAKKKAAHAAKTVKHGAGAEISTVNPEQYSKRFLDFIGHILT
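ADP-Glo luminescence end-point after a 60 min room-temperature kinase reaction. PI5P4Kalpha and substrate in HEPES pH 7.4 buffer with EGTA, 0.1% CHAPS and 5% DMSO; ATP at 5 microM final.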
HP1b binding inh: blocks HP1-beta chromodomain binding to methylated histone tails; actives 0.56% (n = 390,000); AID 540317; Potency, µM (doses to about 114 µM), for inactives: top-dose activity change, negative = inhibition, hits mostly inhibitors; P83916; AlphaScreen HP1-beta / biotin-H3K9me3 peptide binding; further: potency means the concentration at half of the fitted maximal effect; nearly all actives have a fitted effect of over 70% in size
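HP1-beta protein (50 nM final) preincubated 30 min at room temperature with biotinylated H3(1-18)K9me3 peptide (50 nM) in PBS pH 7.4, 0.01% Tween-20, then compound added for 30 min. AlphaScreen streptavidin donor/nickel chelate acceptor beads (10 ug/mL final), 30 min dark, luminescence read.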
* hit, by the source's call; ? = inconclusive; . = no result shown; [ ] = remark or other dose. Only some compounds are listed: those with a hit (about 12% of all), similar ones and a draw of the others. Unless noted, the call rests on the fitted dose curve; in most records, active means well fitted curve in the direction sought with a large enough effect; inconclusive means small, poorly fitted or top-dose-only effect, or another doubt; inactive means no such curve, though single readings can be large; an effect the other way counts as inactive or inconclusive.

SMILES | BAZ2B inh | G9a block | PLK1 PBD block | JMJD2A Tudor | PI5P4Ka inh | HP1b binding inh
CCCCn1nnc(NC(=S)NC(=O)c2cccs2)n1 | -3% | 10µM* | -22% | ? | -10 | -27%
COCCCNc1ncnc2c1cnn2-c1ccc(F)cc1 | -2% | 16%[59 µM] | . | 1% | . | 10%
Cc1nc2ccc(S(=O)(=O)NC(C(=O)N3CCCC3)C(C)C)cc2s1 (stereo not drawn) | 10% | 6%[59 µM] | 30µM* | ? | -5 | 6%
COc1ccc(-c2ccc(C3C(C#N)=C(N)Oc4n[nH]c(C)c43)o2)cc1 (stereo not drawn) | 50µM* | ? | -4% | ? | . | -27%
c1cncc(-c2cccnc2)c1 | 40µM* | . | -5% | -14%[57.1 µM] | 10 | 37%
Cn1c(SCC(=O)NCCc2ccccc2)nnc1-c1ccco1 | 4% | 12%[12.7 µM] | ? | 89µM* | -7 | -12%
CCCOc1ccc(C2=NC(c3ccc(F)cc3)=Nc3ccc(OC)cc3N2)cc1 | 10µM* | -23%[59 µM] | . | ? | . | 2%
COc1cccc(C2CC(=O)Nc3cc4c(cc32)OCCO4)c1OC(C)C (stereo not drawn) | -34% | 45µM* | ? | ? | 4 | ?
COCCOC(=O)c1c(C)nc(SCC(=O)Nc2ccc(OC)cc2)c(C#N)c1-c1ccco1 | 5% | 45µM* | -14% | -10%[11.4 µM] | 10 | 34%
C=CCn1c(SCC(=O)Nc2ccccc2)nnc1-c1cccc(S(=O)(=O)N2CCOCC2)c1 | -2% | -11%[59 µM] | -4% | 18% | -9 | 22%
COCC1CCN(C(=O)c2cc(COc3ccc4ncccc4c3)on2)CC1 | -1% | . | 17µM* | 16µM* | ? | 0%
CC(/C=C1\N=C(SCc2ccccc2Cl)SC1=O)=C\c1ccccc1 | ? | -12% | 27µM* | 56µM* | ? | ?
COc1cc(/C=C2/SC(=O)NC2=O)ccc1Oc1ccc([N+](=O)[O-])cc1[N+](=O)[O-] | ? | ? | ? | -18%[11.4 µM] | -18 | -7%
CN(C(=O)c1cnccn1)c1c(N)n(Cc2ccccc2)c(=O)[nH]c1=O | 10% | -4% | -7% | -8% | 5 | 37%
CCCCc1nc2ccccc2n2c(-c3ccc(C)cc3)c3c(=O)n(C)c(=O)n(C)c3c12 | 15%[57.1 µM] | 20%[59 µM] | . | 25% | . | 53%
N#CCC(=O)Nc1ccc(C(=O)OCC(=O)NC(=O)NCc2ccco2)cc1 | . | . | 4% | -22% | -55* | -3%
CCCCN(CCCC)CCNC(=O)c1cc(-c2cccnc2)nc2ccc(S(=O)(=O)N3CCC(C)CC3)cc12 | 8% | -23%[59 µM] | . | -11% | . | 51%
CS(=O)(=O)Nc1cccc(-c2ccc3ncnc(N4CCOCC4)c3c2)c1 | . | 7%[0.501 µM] | . | . | . | .
CCOc1ccc2oc(C(=O)NC3CCN(Cc4ccccc4)CC3)c(C)c2c1 | ? | ? | -10% | -30% | -1 | -7%
CC(=O)Nc1ccc(SCC(=O)Nc2ccc(Cl)cn2)cc1 | ? | ? | 13µM* | 2% | -8 | 42%
Cc1cc(C(=O)O)ccc1-n1c(C)cc(/C=C2\SC(=O)NC2=O)c1C | -30% | ? | -9% | -18% | -58* | 31%
COC(=O)c1ccc2nc(NC(=O)C3CC3)sc2c1 | -20% | 6% | -14% | -9% | 3 | 13%[57 µM]
O=C(c1ccco1)[C@@H]1[C@@H]2C(=O)N(c3ccccc3)C(=O)[C@@H]2C2c3ccccc3C=CN21 (stereo partly drawn) | 79µM* | 16%[2.33 µM] | ? | 50µM* | . | -35%
NC(=O)C1CCCN(C(=O)c2ccc(-c3cccc(Cl)c3Cl)o2)C1 (stereo not drawn) | -20% | ? | -2% | -22% | 0 | -18%
CC(=O)c1cccc(S(=O)(=O)NC2CCCCCC2)c1 | -8% | ? | -6% | 1% | 5 | 20%
SMILES | BAZ2B inh | G9a block | PLK1 PBD block | JMJD2A Tudor | PI5P4Ka inh | HP1b binding inh
Cc1cccc(NC(=S)N/N=C2/CCCCc3ccccc32)c1 | 40µM* | -10%[59 µM] | -19% | ? | -2 | ?
CC(C)(C)OC(=O)N1CCC(c2c(C(=O)NCCN3CCOCC3)cnn2-c2ccc(F)cc2F)CC1 | 7%[57.1 µM] | -7%[59 µM] | . | 3% | . | 46%
CCCCOc1ccccc1NC(=O)C=C(C)C | 29% | -6%[12.7 µM] | -12% | 35% | . | 35%
COc1ccc(OC)c(NC(=O)CSc2nncc3ccc(OC)c(OC)c23)c1 | 79µM* | . | ? | -33% | 6 | 9%
O=C(NNC(=O)c1cc2ccccc2oc1=O)c1ccccc1 | 3% | 32µM* | ? | -9% | -14 | ?
CCc1ccc(CNc2nc3nc(C)c(Cc4ccccc4)c(=O)n3[nH]2)cc1 | -7% | ? | . | ? | . | -3%
Cc1ccccc1C(=O)Nc1sc2c(c1C(=O)O)CCC2 | ? | 50µM* | -7% | -11% | ? | 1%
COc1ccc(CCN2C(=O)CC(C(N)=O)SC2=Nc2ccccc2)cc1 (stereo not drawn) | ? | ? | 0% | 79µM* | 0 | 13%
CCOc1ccccc1C(=O)Nc1ccc2nc3c(c(Nc4ccc(OC)c(OC)c4)c2c1)CCCC3 | -35% | -29%[59 µM] | . | ? | . | -22%
Cc1ccc(C2=NN(C(=O)c3ccccc3F)C(c3ccccc3F)C2)cc1 (stereo not drawn) | -38% | 16µM* | ? | -19% | 0 | -18%
Clc1ccc(OCc2nc(-c3ccccn3)n[nH]2)cc1 | 22µM* | 85%[59 µM] | -2% | 20µM* | . | 53%
CCOC(=O)C1CCN(C2=NC(=O)/C(=C/c3ccc(OC)c(OC)c3)S2)CC1 | -22% | 40µM* | -26% | -21% | -3 | 0%
Cc1cccc(CN(C(=S)Nc2c(C)cccc2C)c2cccnc2)c1 | 79µM* | ? | -4% | -16% | 4 | 23%
CCN(CC)CCN(Cc1cc2ccc(C)c(C)c2[nH]c1=O)C(=S)NCc1ccco1 | ? | 50µM* | -5% | ? | -6 | ?
CCCCN(C)CCNC(=O)c1c2c(nc3ccccc13)C(=O)N(C1CCCCC1)C2 | -12% | 5%[59 µM] | . | -11% | . | 1%
CCCCN1CC(=O)N2[C@H]3c4cc(Br)ccc4OC[C@@H]3[C@H](C(=O)OCC)[C@]2(C)C1=O | -1% | -1%[0.501 µM] | 4% | -10% | 8 | 52%
CCCn1cc(CN2CCC(n3nccc3NC(=O)CCOc3ccccc3)CC2)c(C)n1 | -1% | 8% | -6% | -12% | -2 | 49%
CCCn1c(=O)c2sccc2n2c(CCCC(=O)Nc3ccc(C)c(F)c3)nnc12 | -8% | -7%[59 µM] | . | -16% | . | 34%
CC1(C(=O)Nc2cccc(C#N)c2)CCN1C(=O)Cc1ccc(-c2ccccc2)cc1 (stereo not drawn) | . | . | -5% | . | 14 | .
